Compound activity as filed in PubChem.
Hits are enriched below; roughly 2.4% of the tested compounds scored in any of these assays.
MBD2 inh: MBD2-methylated oligo binding inhibition; Q9UBB5; 370,000 compounds, 0.31% hits; inhibition, % at 4.4 µM; AID 686964; TR-FRET, MBD2 binding to methylated oligonucleotide; in the data active means inhibition above about 13%
Target sequence (Q9UBB5 whole entry, looked up): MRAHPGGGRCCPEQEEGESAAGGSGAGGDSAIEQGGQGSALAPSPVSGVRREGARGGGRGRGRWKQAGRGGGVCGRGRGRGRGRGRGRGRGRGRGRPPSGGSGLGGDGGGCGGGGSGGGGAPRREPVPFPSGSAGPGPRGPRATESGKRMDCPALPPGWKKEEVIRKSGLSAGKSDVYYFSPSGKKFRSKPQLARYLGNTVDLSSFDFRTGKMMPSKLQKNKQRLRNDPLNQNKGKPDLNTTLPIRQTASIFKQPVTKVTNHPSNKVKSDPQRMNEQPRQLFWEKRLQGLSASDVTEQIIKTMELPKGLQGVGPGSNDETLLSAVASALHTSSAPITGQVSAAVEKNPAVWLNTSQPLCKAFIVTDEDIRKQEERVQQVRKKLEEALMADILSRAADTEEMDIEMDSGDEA
PLC-beta3 inh: inhibitors of human phospholipase C beta3 | Purified PLC-beta3, fluorogenic substrate, fluorescence | inhibition, % at 12.2 µM | 370,000 compounds, 0.18% hits | AID 720704; in the data active means inhibition above about 11%;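 further: 0% = median of compound wells on plate and 100% = full blocker control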
LEDGF integ inh: blocks HIV-1 LEDGF/p75-dependent DNA integration; TR-FRET IN-LEDGF/p75 DNA integration, Eu/Cy5; inhibition, % at 3.7 µM; 370,000 compounds, 0.64% hits; AID 743269;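 active means inhibition above the screen-wide mean plus 3 SD, cut at about 13% in these data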;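 further: signal is the Cy5 over europium emission ratio at 671 and 618 nm; 0% = plate median of compound wells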
UHRF1 binding: UHRF1 methyl-DNA binding inhibition. inhibition, % at 4.4 µM. 370,000 compounds, 0.75% hits. UHRF1 binding to methylated oligo, TR-FRET;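 further: UHRF1 SRA domain binding a hemimethylated CpG hairpin DNA probe; 0% = median of test compound wells and 100% = reference inhibitor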
PLC-gamma1 inh: inhibitors of human phospholipase C gamma1; purified PLC-gamma1, fluorogenic substrate, fluorescence; inhibition, % at 12.2 µM; 370,000 compounds, 0.84% hits; AID 720700; in the data active means inhibition above about 9.5%
UHRF1 ctr MBD2: counter-screen for MBD2 inhibitors: human UHRF1 methylated DNA binding inhibitors; shares compounds with MBD2 inh; UHRF1 binding to methylated oligonucleotide, TR-FRET; inhibition, % at 4.4 µM; 1,000 compounds, 25% hits; AID 720530;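 further: UHRF1 SRA domain binding a labeled hemimethylated CpG hairpin DNA; 0% = vehicle only and 100% = reference inhibitor with vehicle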
MBD2 confirm: confirmation of human MBD2-DBD methylated oligonucleotide binding inhibitors; 1,000 compounds, 26% hits; TR-FRET MBD2-DBD binding to methylated oligonucleotide; shares compounds with MBD2 inh; AID 720531; inhibition, % at 4.4 µM; in the data active means inhibition above about 14%
Starred values were filed as active, the others as inactive; i = inactive; nt = no result given; ! = a repeat was not active. Unless noted, no stated cut-off is given here; in the data, active means inhibition above about 21%; inactive means the rest.

SMILES	MBD2 inh	PLC-beta3 inh	LEDGF integ inh	UHRF1 binding	PLC-gamma1 inh	UHRF1 ctr MBD2	MBD2 confirm
CC(C)NS(=O)(=O)c1ccc(OCC(=O)N2CCCC2)c(Cl)c1	24*	3	-4	-1	-1	4	6
COc1ccc(/C=N/NC(=O)CCc2n[nH]c(=O)[nH]c2=O)cc1OC	-2	3	0	4	-2	nt	nt
O=[N+]([O-])c1cccc(C2=Nn3c(nnc3-c3ccccc3)SC2)c1	2	1	-1	-2	1	nt	nt
O=C(Nc1cnc2ccccc2c1)N1CCOCC1	16*	-17	0	20	-7	13	7
CCN1CCCCC(NC(=O)c2cccc(C(F)(F)F)c2)C1=O (stereo not drawn)	0	2	1	-2	2	nt	nt
C#CCOCCOCCOCCNc1nc(N2CCN(C(=O)[C@H](CO)n3cc([C@@H](N)C(C)C)nn3)CC2)nc(N2CCN(C(=O)[C@H](CO)n3cc([C@@H](N)C(C)C)nn3)CC2)n1	15*	0	5	22*	0	11	6
COCCCN1C(=O)[C@H](CC(=O)N2CCN(C(=O)C3CC3)CC2)[C@]2(C(=O)OC)CCCCC=C12	-2	1	2	0	1	nt	nt
CCCNC(=O)C(Cc1ccc(OC)cc1)NC(=O)c1ccc(C#N)cc1 (stereo not drawn)	5	1	-2	9	0	nt	nt
c1ccc(-n2nnc3ccccc32)cc1	2	1	2	-1	-2	nt	nt
O=C(CNC(=O)/C=C/c1ccco1)N=Nc1c(O)[nH]c2ccccc12	30*	-8	34*	53*	-1	65*	51*
CCOC(=O)C1=C(COC(=O)C2CC(=O)N(c3ccc(C)cc3)C2)NC(=O)NC1C (stereo not drawn)	14*	-10	5	37*	2	2	1
CCCCNc1c(-c2ccc(OC)c(SC(C)CC)c2)nc2ccc(C)cn12 (stereo not drawn)	14*!	i	1	-2	i	9	3
C/C(=N\NC(=O)C1CCCN(S(=O)(=O)c2ccccc2)C1)c1ccccn1 (stereo not drawn)	16*	0	-2	-2	3	6	7
COC(=O)[C@]12C[C@H](CC(=O)NCCc3ccccc3OC)C(=O)N(CCC3=CCCCC3)C1=C[C@H](C(C)C)O[C@@H]2C1CC1	2	0	0	0	1	nt	nt
NS(=O)(=O)c1ccc(CCNC(=O)CCS(=O)(=O)c2ccc(Br)cc2)cc1	17*	0	0	29*	-2	44*	30*
COc1ccc(-c2noc(C(C)n3nc(C)c([N+](=O)[O-])c3C)n2)cc1OC (stereo not drawn)	4	1	-4	-3	0	nt	nt
COc1cc(O)c(C(CC(=O)N2CCC(C)CC2)c2ccc3c(c2)OCO3)c(OC)c1 (stereo not drawn)	0	-1	-2	2	-5	nt	nt
NC(=S)N=Nc1c(O)cc(O)c2[nH]c(=O)ccc12	15*	-15	30*	42*	-4	17	10
COc1ccc(-c2oc3ncnc(NCCCN(C)C)c3c2-c2ccc(OC)cc2)cc1	15*	-173	2	5	-123	14	10
Cc1ccc(C)c2nc(Cl)c(C#N)cc12	14*	-21	-5	2	-6	3	4
COc1ccc2nc3cc(Cl)ccc3c(Nc3cc(CN4CCCC4)c(O)c(CN4CCCC4)c3)c2n1	55*	-30	2	72*	-25	86*	88*
Cn1c(SCc2ccc(Cl)cc2)nnc1-c1ccc2nonc2c1	21*	-3	-2	4	-1	7	3
O=C(CNC(=O)c1ccccc1)NCC(=O)OCC(=O)c1ccc(F)cc1	-1	3	-2	2	2	nt	nt
COc1ccc(CCC[C@H](CCC(=O)N(c2ccccc2)c2ccccc2)CCc2ccccc2)cc1	-3	-3	-3	1	-2	nt	nt
Cc1cccnc1NC(=O)c1cccc(S(=O)(=O)N2CCCC2)c1	-2	-5	3	-1	0	nt	nt
SMILES	MBD2 inh	PLC-beta3 inh	LEDGF integ inh	UHRF1 binding	PLC-gamma1 inh	UHRF1 ctr MBD2	MBD2 confirm
C=CCN1[C@H](C#N)[C@@H](c2ccc(C#Cc3cccc(OC)c3)cc2)[C@H]1CO	15*	-23	-2	17	-18	5	8
CN1CCN(c2ccccc2NC(=O)c2ccc(-c3cccc(Cl)c3)o2)CC1	-1	-52	2	-1	-30	nt	nt
CCC(=O)N1CCc2cc(Br)c(S(=O)(=O)NCc3ccccc3OC)cc21	1	0	-2	1	-2	nt	nt
CCN1CCN(CC(O)COCC2COc3ccccc3O2)CC1 (stereo not drawn)	16*	-7	-1	16	1	6	0
CCOC(=O)CC[C@H]1CC[C@]2(CCCN(C(=O)c3ccc4ccccc4n3)C2)O1	10	0	1	-2	-2	nt	nt
Cc1ccccc1NC(=O)CN1C(=O)S/C(=C\c2ccc(-c3cc(C(=O)O)ccc3C)o2)C1=O	7	-11	-1	19	-7	nt	nt
Cc1ccc2c(nc3s/c(=C\c4ccc(-c5ccccc5C(=O)O)o4)c(=O)n32)c1C	15*	-28	11	34*	-15	15	5
CCOC(=O)C1(CCOC)CCN(Cc2cnc(-c3cccc(C)c3)nc2)CC1	5	-3	5	0	-1	nt	nt
CNC(=S)N(Cc1cc2cc(OC)c(OC)cc2[nH]c1=O)C1CCCC1	20*	-21	-2	2	-10	11	3
CCN(CC)CCOc1ccc2c(c1)C(=NO)c1cc(OCCN(CC)CC)ccc1-2	41*	5	-2	54*	6	62*	47*
CCOC(=O)c1ccc(-c2ccc3ncnc(NCc4csc(C)n4)c3c2)o1	0	i	-3	-3	i	nt	nt
CNC(=O)c1c(NC(=O)c2ccc(S(=O)(=O)N3CCCCC3)cc2)sc2c1CCN(C(C)C)C2	16*	-353	-4	16	-338	17	9
CC(C)CN(C(=O)CSc1nc2ccccc2c(=O)[nH]1)c1c(N)n(CC(C)C)c(=O)[nH]c1=O	25*	-7	-2	-2	-1	4	2
CCOC(=O)c1cnc2c(ccc3ccccc32)c1NCCCN(C)C	20*	-34	2	4	-16	5	26*
COc1ccc(OC)c(CN2C(=O)CSCCC2(C)c2nnnn2C2CCCC2)c1 (stereo not drawn)	-7	2	2	-3	-3	nt	nt
COc1cc(NC(=O)c2ccc(OC)c([N+](=O)[O-])c2)ccc1NC(=O)c1ccco1	18*	-13	1	-3	-3	8	2
CN1CCCN(C(=O)C2CCCN(C(=O)c3ccc4c(c3)NC(=O)CS4)C2)CC1 (stereo not drawn)	25*	0	6	0	1	9	3
